Only some compounds are listed: those with a hit (about 3.6% of all), similar ones and a draw of the others.
Anthrax LF inh2: anthrax lethal factor protease inhibition; P15917; multiplex microsphere protease cleavage assay, LF; inhibition, % at 10 µM; 0.12% of 360,000 active; AID 588501; also: plate controls were buffer without enzyme for full effect and enzyme alone for no effect
MazEF act: activators of E. coli MazEF toxin-antitoxin RNase. FAM/BHQ RNA-DNA oligo cleavage fluorescence, 5 h. activation, % at 20 µM. 0.32% of 350,000 active; in the data active = activation above about 50%
BoNT-F LC inh: blocks Botulinum neurotoxin F light chain protease; AID 588497; inhibition, % at 10 µM; Multiplex microsphere protease cleavage assay, flow cytometry; 0.22% of 360,000 active; in the data active = inhibition above about 35%, passing the limit was not always enough; inconclusive = no clear call, values can overlap the other calls; also: plate controls were buffer without enzyme for full effect and enzyme alone for no effect
Bead autofluor: compound fluorescence in toxin protease inhibitor counterscreen | compound autofluorescence counterscreen, microsphere flow cytometry; hits give high values | fluorescence intensity (test concentration not listed) | 3.1% of 360,000 active; in the data active = fluorescence intensity above about 16000; inconclusive = no clear call, values can overlap the other calls
BoNT A protease: BoNT A light chain protease inhibition; multiplex microsphere protease substrate cleavage, flow cytometry; inhibition, % at 10 µM; 0.17% of 360,000 active; also: plate controls were buffer without enzyme for full effect and enzyme alone for no effect
The depositor's hits bear a star; u = inconclusive; x = no result shown. Rule as the data show it, unless noted: active = inhibition above about 30%; inconclusive = no clear call, values can overlap the other calls; inactive = below that.

SMILES	Anthrax LF inh2	MazEF act	BoNT-F LC inh	Bead autofluor	BoNT A protease
O=C(CCNC(=O)c1ccc(Br)o1)NC1CCCC1	-1.6	0.0	-0.3	16174*	u
CC(O)c1cccc(N=Cc2ccc3ccccc3c2O)c1 (centres undefined)	41.9*	-24.5	u	3851	6.0
Cc1ccc(OC(=O)c2cccnc2)cc1	-4.8	-4.3	-0.5	3059	-0.6
CN(Cc1cccc(Cl)c1Cl)C(=O)CCNC(=O)c1ccco1	-3.7	-2.9	-1.5	3826	-0.1
COc1ccc(Cn2ccnc2)cc1Br	-0.3	9.2	-4.6	23086*	-1.3
Cc1nn(CCC(=O)NNC(=S)Nc2cccc(Cl)c2)c(C)c1[N+](=O)[O-]	2.6	-7.7	-4.7	20563*	-1.8
CCC1(c2ccc(Cl)cc2)NC(=O)N(CC(=O)NC2CCCCCC2)C1=O (centres undefined)	-5.2	1.2	2.3	5200	1.3
Cc1nn(C)cc1C(=O)Nc1c(C)nn(Cc2ccccc2Cl)c1C	-2.5	0.4	-4.6	7280	0.6
Cc1cc(C(=O)Nc2cccc(C(=O)O)c2)c(C)o1	0.3	5.2	2.7	22853*	u
O=c1cc(N2CCN(c3ccccc3)CC2)[nH]c(=O)n1-c1ccccc1Cl	-2.3	-0.6	-6.4	21259*	-3.9
CCc1nnc(NC(=O)CSc2nnc(-c3cc4ccccc4cc3O)n2CC)s1	-1.9	4.3	-6.7	8463	0.3
Cc1ccc(NC(=S)N(C)Cc2cn(C)c3ccccc23)cc1	2.4	0.2	12.0	10168	0.6
COc1cc(/C=N/N2CCN(Cc3ccc(Cl)cc3)CC2)ccc1OC(C)=O	-13.1	4.2	u	3893	-0.5
Cc1ccc(OCCN2C(=O)c3ccccc3C2=O)cc1	-1.1	1.9	0.1	22823*	2.2
Cc1cc(OC(C)C(=O)N2CCN(c3ccc(F)cc3)CC2)c2c(C)cc(=O)oc2c1 (centres undefined)	-2.1	17.9	-2.2	4389	-0.3
COc1ccc(C(=O)CSc2nccn2C)c(OC)c1	2.1	5.4	0.0	5590	3.1
CNC(=O)c1cc(S(=O)(=O)N(C)C)ccc1Cl	-2.5	-0.3	0.5	22686*	0.7
COc1ccc(Cn2nnnc2C(c2cc3ccc(OC)cc3[nH]c2=O)N2CCCCCC2)cc1 (centres undefined)	9.0	-6.4	2.5	22040*	6.5
CCc1ccccc1NC(=S)N1N=CCC1c1ccccc1 (centres undefined)	0.0	5.0	-2.6	2207	0.1
O=C(O)C1CCN(S(=O)(=O)c2ccc(N3CCC(O)CC3)c([N+](=O)[O-])c2)CC1	-2.1	5.4	1.4	5702	1.3
O=C(c1cc2nc(-c3ccccc3)cc(C(F)(F)F)n2n1)N1CCOCC1	-4.5	8.4	1.3	21930*	1.9
O=[N+]([O-])c1cccc(/C=C/c2nc(C=Nc3ccccc3)c(O)o2)c1	-3.1	133.1*	-4.7	11328	1.7
c1ccc(Cc2nnc3sc(-c4cccs4)nn23)cc1	3.4	0.3	7.4	7931	0.9
O=C(CNC(=O)N1CC(=O)Nc2ccccc21)Nc1ccc(Cl)cc1Cl	-0.1	5.2	1.0	3622	-0.2
COc1ccccc1CCNC(=O)c1ccc(C)o1	-0.7	-5.1	-1.7	21801*	u
SMILES	Anthrax LF inh2	MazEF act	BoNT-F LC inh	Bead autofluor	BoNT A protease
COc1ccc(NC(=O)c2sc(NC(=O)COc3ccccc3)nc2C)cc1	-1.4	9.6	-7.0	6043	1.8
CC(C)c1ccc(-n2cccc2/C=C2/C(=N)N3C=CSC3=NC2=O)cc1	2.6	-5.2	-6.0	11106	0.8
CCc1ccc(/C=C2\CN(CC)Cc3c2nc2ccccc2c3C(=O)O)cc1	20.3	-24.1	9.4	27805*	15.0
C/C(=N\NC(=O)c1ccc(Cl)cc1)c1ccc2[nH]ccc2c1	3.0	3.9	-28.3	4379	-3.9
CCOC(=O)c1cnc(SCC(=O)N2CCN(c3ccccc3)CC2)nc1N	0.7	7.4	17.2	3596	0.6
C=CCNC(=S)NNC(=O)c1cccn(Cc2ccc(Cl)c(Cl)c2)c1=O	-2.3	-2.6	-8.8	5648	-1.1
Oc1cc(O)cc(/C=C/c2ccc(O)c(O)c2)c1	-1.7	117.9*	-15.9	5597	-1.4
CCOC(=O)c1c(/N=C/c2c(O)n(-c3ccccc3F)c(=S)[nH]c2=O)sc2c1CCCC2	56.2*	39.5	24.2	3294	57.4*
COc1ccc(CC(=O)NC2CCN(Cc3nnnn3C(C)(C)C)CC2)cc1OC	-3.4	-0.1	-6.5	20961*	u

Screens as filed in PubChem.
